Shown are actives, neighbours in structure and some others; about 4.5% of the full set was active somewhere.
hgDAF-12 ag: activates the H. glycines DAF-12 receptor ligand-binding domain; HEK293 GAL4-hgDAF12 UAS-luciferase reporter, agonist luminescence; normalized to butyrate control; activation, % at 6.8 µM; 370,000 tested, 1.8% active; AID 687014;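 active means activation above a cutoff set at the mean of all screened compounds plus 3 SD, cut at about 10% in these data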;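 further: 0% = DMSO wells and 100% = sodium butyrate wells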
FXN GAA850 act: frataxin GAA850 promoter activation; HEK293 lucGAA850 FXN promoter luciferase reporter, 24 h; percent of 10 µM SAHA response; activation, % at 6 µM; 360,000 tested, 0.56% active; AID 540364;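 active means activation above the average of all compounds screened plus 3 SD, cutoff fixed separately per campaign, cut at about 7.5% in these data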;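 further: 0% = DMSO wells and 100% = 10 µM SAHA wells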
DAX1 inh-1: blocks DAX1 repression of SF-1 activated StAR promoter; HEK293T StAR-luciferase reporter, SF-1/DAX-1 repression relief; inhibition, % at 6.8 µM; 370,000 tested, 1.1% active;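 active means inhibition above the mean over all tested compounds plus 3 SD, cut at about 3.6% in these data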;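 further: 0% = DAX-1 cells with DMSO and 100% = cells lacking DAX-1 with DMSO; higher inhibition means more luminescence from relief of DAX-1 repression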
hcDAF12 agonist: H. contortus DAF-12 activation, primary screen. HEK293 hcDAF-12 lit1-tk-luc reporter, luminescence; 0% DMSO, 100% Δ7-dafachronic acid. activation, % at 6.8 µM. AID 652067. 370,000 tested, 1.4% active;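 active means activation above the mean of all tested compounds plus 3 SD, cut at about 5.5% in these data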;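 further: 100% = response to 3 µM Δ7-dafachronic acid high control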
ssDAF12 agonist: activates DAF-12 receptor from parasite S. stercoralis; HEK293 ssDAF-12/GRIP1 lit1-tk-luc reporter, luminescence; % of 3 µM dafachronic acid response; activation, % at 6.8 µM; 370,000 tested, 1% active; AID 652126;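 active means activation above the mean over all tested compounds plus 3 SD, cut at about 0.9% in these data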;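 further: 0% = DMSO-only wells and 100% = 3 µM delta7-dafachronic acid wells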
DAX1 inh-2: NR0B1 (DAX1) inhibition. AID 504766. 340,000 tested, 0.99% active. P51843. inhibition, % at 6.75 µM. HEK293 Gal4-DAX1 luciferase reporter, luminescence;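 active means inhibition above the mean over all tested compounds plus 3 SD, cut at about 4.2% in these data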;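 further: 0% = DAX1-transfected cells with DMSO and 100% = empty-vector control cells with DMSO; inhibition shows as a rise in luminescence from relieved DAX1 repression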
Target sequence (P51843 207-470 limits assumed): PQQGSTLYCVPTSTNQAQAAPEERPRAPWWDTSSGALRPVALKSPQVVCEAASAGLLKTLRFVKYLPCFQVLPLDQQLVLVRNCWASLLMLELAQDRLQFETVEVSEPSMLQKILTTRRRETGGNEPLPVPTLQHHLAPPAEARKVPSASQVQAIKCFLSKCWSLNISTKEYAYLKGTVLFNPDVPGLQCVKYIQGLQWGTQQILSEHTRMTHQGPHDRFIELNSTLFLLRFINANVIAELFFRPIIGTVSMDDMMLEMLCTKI
Numbers without * were called inactive; x = not tested or not shown.

SMILES	hgDAF-12 ag	FXN GAA850 act	DAX1 inh-1	hcDAF12 agonist	ssDAF12 agonist	DAX1 inh-2
COc1ccc(C(=O)CN2CCN(CCN3C(=O)c4cccc5cccc(c45)C3=O)CC2)cc1	0	-3	0	-1	-1	-1
COC(=O)c1cc(OC)c(OC)cc1NC(=O)C(C)c1ccc([N+](=O)[O-])cc1 (stereo unspecified)	-2	5	-1	1	-1	-1
CC(Cc1cccs1)NC(=O)Nc1ccc([N+](=O)[O-])cc1 (stereo unspecified)	13*	3	0	2	1	0
O=C(O)c1cc(N/N=C/c2ccc(OCc3ccccc3)cc2)ccc1Cl	2	5	0	0	-1	0
CC1CCN(c2ccc(C(=O)O)cc2NS(=O)(=O)c2ccc(Cl)s2)CC1	-3	x	0	-1	-1	x
CCOC(=O)[C@@]12CCC3=C1N(CCC3)C(=O)[C@H](CC(=O)NCc1cccc(C(F)(F)F)c1)C2	-1	x	-2	-2	-2	x
COc1ccc(NC(=O)C2C3C=CC(C3)C2C(=O)NCc2ccco2)c(OC)c1 (stereo unspecified)	1	1	0	-1	-1	5.9*
Cn1nnnc1SCc1cccc2ccccc12	-1	3	0	-2	-2	-1
COCCNC(=O)COC(=O)CSCc1nc2ccccc2s1	2	0	0	5.8*	0	-1
COc1ccc(CN2CCCC(C(=O)c3ccc4c(c3)OCO4)C2)c(F)c1 (stereo unspecified)	1	0	0	-1	-1	1
c1ccc(OCc2nc3ccccc3[nH]2)cc1	11*	4	2	0	-1	3
CCOC(=O)/C(C#N)=C/c1cn(CCOc2ccccc2)c2ccccc12	1	0	0	-1	6.7*	0
Cc1cccc(NC(=O)NCCCN2CCN(c3ccc(F)cc3)CC2)c1	2	x	-1	-3	-1	x
CCN(CC)S(=O)(=O)c1ccc2c(c1)nc(-c1ccccn1)n2C	7	6	1	6.2*	0	0
CCOc1ccccc1N1C(=O)CC(Sc2n[nH]c(-c3ccccc3)n2)C1=O (stereo unspecified)	-1	1	0	1	-1	4.8*
CN1CCN(c2ccc3c(c2)Oc2ccccc2CN(Cc2cn(Cc4ccc(C(F)(F)F)cc4)nn2)S3(=O)=O)CC1	-1	x	-1	-1	-1	x
O=C(Nc1ccccn1)c1ccc(Br)c(S(=O)(=O)N2CCCCC2)c1	-1	0	0	-1	-2	0
Cc1ccc2nc(C(C)(C)C)c(Cc3ccsc3)n2c1	-1	x	-1	1	0	x
O=c1[nH]cnc2c1ncn2Cc1ccc([N+](=O)[O-])cc1	-1	3	-1	-3	-1	1
CCOC(=O)[C@@]12CN(C(=O)OC(C)(C)C)CC=C1N(Cc1ccc(OC)cc1)C(=O)[C@H]2CC(=O)N1CCCC1	3	x	0	0	-1	x
CCCCCCS(=O)[C@H]1CS(=O)(=O)C[C@@H]1S(=O)CCCCCC (stereo partly specified)	17*	-1	0	-1	-2	-1
Cc1ccc(NC(=O)Cc2c[nH]c3ccccc23)cc1S(=O)(=O)N1CCCCCC1	3	2	0	6.2*	-1	0
CCOC(=O)[C@]12CCCC=C1N(Cc1cccc3ccccc13)C(=O)[C@H](CC(=O)N1CCN(C(=O)C3CC3)CC1)C2	-5	x	-1	-2	-1	x
O=C(/C=C/c1cccs1)NNC(=O)c1ccccc1	7	0	2	6.0*	0	0
COc1ccc(/C=N/NC(=O)CN2CCCc3ccccc32)c(OC)c1	1	2	0	5.8*	0	0
SMILES	hgDAF-12 ag	FXN GAA850 act	DAX1 inh-1	hcDAF12 agonist	ssDAF12 agonist	DAX1 inh-2
COCCSc1ncccc1-c1nc2ccccc2[nH]1	3	x	0	0	0	x
COc1ccc(C(=O)Nc2ccccc2C(N)=O)cc1	13*	4	2	0	0	0
Cc1ccc(S(=O)(=O)CC(=O)N(CCCN2CCOCC2)c2nc3c(F)cccc3s2)cc1	4	0	4.1*	0	0	2
Cc1ccc(S(=O)(=O)N2[C@@H](Cc3ccccc3)CO[C@H]2CC(=O)c2cccs2)cc1	0	x	4.0*	-1	0	x
O=C(COc1ccccc1)N/N=C/c1sc(=O)n(Cc2cccc(C(=O)O)c2)c1Cl	0	-1	0	-1	-2	0
CCOc1ccc(NC(=O)c2ccccc2O)cc1	12*	0	3	5	0	-1
COc1ccc(/C=N/Nc2ccc(C(=O)O)cc2)c(OC)c1OC	5	5	1	1	-1	2
Cc1ccc(S(=O)(=O)N2CCOC23CCN(S(=O)(=O)c2c(C)cc(C)cc2C)CC3)cc1	2	-1	-3	-1	-1	-2
Cc1ccc(C(=O)Nc2ccc3c(c2)OCO3)cc1S(=O)(=O)N1CCCC1	3	4	0	-1	-1	0
Cc1ccc(S(=O)(=O)NC2CCSC2=O)cc1C (stereo unspecified)	-3	0	1	-1	-1	1
COc1cc(C(=O)NCC2(c3ccccc3)CCCC2)cc(OC)c1OC	-2	-1	0	-2	-2	-1
O=C(Oc1ccc(-c2cnc3ccccc3n2)cc1)c1ccco1	10	5	3	5.6*	0	4
CC(C)(N[C@@H](Cc1c[nH]c2ccccc12)C(=O)NCCc1c[nH]c2ccccc12)C(=O)NC1CCCCC1	-4	x	x	3	-1	x
CCCc1nc2ccc(C)cn2c1Cc1cccc(Cl)c1	8	x	1	5.6*	1.6*	x
c1csc(-c2nnsc2-c2nc3ccccc3[nH]2)c1	4	6	0	3	1.4*	1
CCS(=O)(=O)N1Cc2ccccc2CC1C(=O)NCCc1ccccc1 (stereo unspecified)	4	0	0	1	0	0
O=C(c1ccc([N+](=O)[O-])cc1)N1CCSC1c1ccccc1Cl (stereo unspecified)	-1	0	1	1	-2	1
c1cnc2nc(-c3ccc4c(c3)OCO4)cn2c1	13*	4	4.1*	3	-1	1
CSc1nc(N)n2nccc2n1	0	x	0	6.2*	-1	x
Clc1ccc(SCc2cn3ccsc3n2)cc1	11*	2	1	1	-1	2

Bioassay records deposited in PubChem BioAssay by The Scripps Research Institute Molecular Screening Center.
